Structures can show the parent of a compound that is named as a salt. ± gives the standard deviation of the averaged measurements.
Columns and labels:
Experiment in all cases: growth (OD600 after 10 h); higher = more growth (less inhibition)
[1] = system: E. coli TESEC Alr+ wild-type control; conditions: compound 0.1 mM; raw OD600 reference: median of DMSO wells 0.241, cell-free background 0.041
Experimental: (§1)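 TESEC Mtb Alr E. coli, or the Alr+ wild-type control, in 384-well plates with Prestwick library compounds at 0.1 mM and 1% DMSO, across arabinose induction levels of 1E3 to 1E7 nM. Growth is read as OD600 after 10 h at 37 °C in triplicate biological replicates.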

E. coli TESEC Mtb Alr [2] = conditions: compound 0.1 mM
Experimental: as §1

E. coli TESEC Mtb Asd = conditions: compound 0.1 mM
Experimental: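 TESEC E. coli strains in which the native enzyme is deleted and replaced by arabinose-inducible Mtb Asd, DapB, CysH or TrpD, each grown in its selective medium. Strains were screened against the Prestwick library at 0.1 mM and 1% DMSO in 384-well format at low and high arabinose induction. Growth is read as OD600 after 10 h in triplicate.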

[3] = system: E. coli TESEC Alr+ wild-type control; conditions: compound 0.1 mM; raw OD600 reference: median of DMSO wells 0.49, cell-free background 0.052
Experimental: (§2)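 TESEC Mtb Alr E. coli (ΔaraC ΔtolC ΔentC Δalr ΔdadX, arabinose-inducible Mtb Alr) or the Alr+ wild-type control strain, grown in defined M9-fructose medium without D-alanine in 96-well plates with Prestwick library compounds at 0.1 mM and 1% DMSO. Low Alr induction is 0.1 µM arabinose and high induction is 10 mM arabinose.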

E. coli TESEC Mtb Alr [4] = conditions: compound 0.1 mM; remark: listed apart in the source
Experimental: as §2

[5] = arabinose 1000 nM, raw OD600 reference: median of DMSO wells 0.294, cell-free background 0.041
[6] = arabinose 10000 nM, raw OD600 reference: median of DMSO wells 0.264, cell-free background 0.041
[7] = arabinose 100000 nM, raw OD600 reference: median of DMSO wells 0.201, cell-free background 0.041
[8] = arabinose 1000000 nM, raw OD600 reference: median of DMSO wells 0.193, cell-free background 0.041
[9] = arabinose 10000000 nM, raw OD600 reference: median of DMSO wells 0.146, cell-free background 0.041
[10] = arabinose induction (level): High, raw OD600 reference: median of DMSO wells 0.331, cell-free background 0.041
[11] = arabinose induction (level): Low, raw OD600 reference: median of DMSO wells 0.417, cell-free background 0.041
[12] = arabinose 100 nM, raw OD600 reference: median of DMSO wells 0.413, cell-free background 0.052
[13] = arabinose 10000000 nM, raw OD600 reference: median of DMSO wells […], cell-free background 0.052

Row | SMILES | growth [1] | growth (E. coli TESEC Mtb Alr [2]; [5]) | growth (E. coli TESEC Mtb Alr [2]; [6]) | growth (E. coli TESEC Mtb Alr [2]; [7]) | growth (E. coli TESEC Mtb Alr [2]; [8]) | growth (E. coli TESEC Mtb Alr [2]; [9]) | growth (E. coli TESEC Mtb Asd; [10]) | growth (E. coli TESEC Mtb Asd; [11]) | growth [3] | growth (E. coli TESEC Mtb Alr [4]; [12]) | growth (E. coli TESEC Mtb Alr [4]; [13])
1 | NC(Cc1cc(I)c(Oc2cc(I)c(O)c(I)c2)c(I)c1)C(=O)O (stereo unspecified) [Thyroxine (L)] | 0.169 ± 0.0037 | 0.2363 ± 0.0021 | 0.284 ± 0.006 | 0.196 ± 0.021 | 0.154 ± 0.0089 | 0.185 ± 0.0093 | 0.354 ± 0.0042 | 0.292 ± 0.042 | 0.469 ± 0.018 | 0.369 ± 0.034 | 0.359 ± 0.019
2 | Cc1onc(-c2c(F)cccc2Cl)c1C(=O)N[C@@H]1C(=O)N2[C@@H]1SC(C)(C)[C@@H]2C(=O)O [Flucloxacillin sodium] | 0.228 ± 0.0096 | 0.2863 ± 0.0017 | 0.26 ± 0.0097 | 0.186 ± 0.022 | 0.172 ± 0.006 | 0.136 ± 0.0023 | 0.265 ± 0.056 | 0.432 ± 0.059 | 0.496 ± 0.053 | 0.412 ± 0.015 | 0.33 ± 0.021
3 | C[N+](C)(C)CCCCCC[N+](C)(C)C [Hexamethonium dibromide dihydrate] | 0.247 ± 0.0066 | 0.27 ± 0.018 | 0.245 ± 0.0047 | 0.191 ± 0.022 | 0.1745 ± 0.00064 | 0.138 ± 0.0063 | 0.344 ± 0.048 | 0.454 ± 0.015 | 0.536 ± 0.007 | 0.425 ± 0.0087 | 0.384 ± 0.015
4 | C[C@@](Cc1ccc(O)c(O)c1)(NN)C(=O)O [Carbidopa] | 0.225 ± 0.0049 | 0.292 ± 0.024 | 0.118 ± 0.0053 | 0.228 ± 0.048 | 0.0919 ± 0.00096 | 0.193 ± 0.0067 | 0.283 ± 0.11 | 0.357 ± 0.04 | 0.499 ± 0.048 | 0.375 ± 0.014 | 0.257 ± 0.012
5 | N=C(N=C(N)N)N1CCOCC1 [Moroxidine hydrochloride] | 0.255 ± 0.02 | 0.288 ± 0.017 | 0.2687 ± 0.0004 | 0.225 ± 0.022 | 0.186 ± 0.013 | 0.152 ± 0.0076 | 0.366 ± 0.025 | 0.404 ± 0.032 | 0.454 ± 0.045 | 0.404 ± 0.011 | 0.355 ± 0.033
6 | CN1CCN(C(c2ccccc2)c2ccc(Cl)cc2)CC1 (stereo unspecified) [Chlorcyclizine hydrochloride] | 0.179 ± 0.0072 | 0.215 ± 0.021 | 0.174 ± 0.021 | 0.178 ± 0.0045 | 0.07137 ± 0.00015 | 0.1236 ± 0.00055 | 0.149 ± 0.0065 | 0.221 ± 0.0041 | 0.4416 ± 0.0038 | 0.4163 ± 0.0041 | 0.222 ± 0.033
7 | Nc1nc(F)nc2c1ncn2[C@@H]1O[C@H](CO)[C@@H](O)[C@@H]1O [Fludarabine] | 0.207 ± 0.0038 | 0.216 ± 0.0082 | 0.241 ± 0.0025 | 0.168 ± 0.011 | 0.185 ± 0.0037 | 0.133 ± 0.0056 | 0.272 ± 0.031 | 0.222 ± 0.035 | 0.626 ± 0.044 | 0.411 ± 0.0067 | 0.31 ± 0.004
8 | CCOC(=O)C1=C(C)NC(C)=C(C(=O)OC)C1c1cccc([N+](=O)[O-])c1 (stereo unspecified) [Nitrendipine] | 0.173 ± 0.013 | 0.224 ± 0.01 | 0.0536 ± 0.0045 | 0.165 ± 0.0036 | 0.0556 ± 0.00083 | 0.15 ± 0.0073 | 0.246 ± 0.036 | 0.4531 ± 0.0035 | 0.557 ± 0.015 | 0.412 ± 0.017 | 0.221 ± 0.13
9 | O=C1OCCN1/N=C/c1ccc([N+](=O)[O-])o1 [Furazolidone] | 0.0406 ± 0.0001 | 0.041 ± 0.00078 | 0.04053 ± 0.00021 | 0.0418 ± 0.00065 | 0.03987 ± 0.00012 | 0.0412 ± 0.0008 | 0.056 ± 0.0037 | 0.0561 ± 0.0034 | 0.05247 ± 0.00031 | 0.0572 ± 0.0027 | 0.05093 ± 0.00032
10 | Fc1ccc(C(c2ccc(F)cc2)N2CCN(C/C=C/c3ccccc3)CC2)cc1 [Flunarizine dihydrochloride] | 0.0778 ± 0.012 | 0.11 ± 0.019 | 0.0787 ± 0.0024 | 0.116 ± 0.012 | 0.0591 ± 0.0018 | 0.0509 ± 0.0027 | 0.0843 ± 0.013 | 0.056 ± 0.0016 | 0.234 ± 0.0076 | 0.318 ± 0.037 | 0.128 ± 0.014
11 | CC(=O)OCC(=O)[C@@]12N=C(C)O[C@@H]1C[C@H]1[C@@H]3CCC4=CC(=O)C=C[C@]4(C)[C@H]3[C@@H](O)C[C@@]12C [Deflazacort] | 0.151 ± 0.011 | 0.213 ± 0.009 | 0.256 ± 0.0029 | 0.193 ± 0.02 | 0.168 ± 0.0053 | 0.1533 ± 0.00035 | 0.323 ± 0.083 | 0.396 ± 0.032 | 0.48 ± 0.068 | 0.394 ± 0.0082 | 0.347 ± 0.0046
12 | CN(c1nccc(=O)[nH]1)C1CCN(c2nc3ccccc3n2Cc2ccc(F)cc2)CC1 [Mizolastine] | 0.18 ± 0.016 | 0.221 ± 0.011 | 0.172 ± 0.0085 | 0.215 ± 0.01 | 0.0813 ± 0.0018 | 0.1409 ± 0.0014 | 0.177 ± 0.0092 | 0.293 ± 0.036 | 0.426 ± 0.018 | 0.406 ± 0.0081 | 0.162 ± 0.026
13 | CC(=O)Nc1ccc(OCC(O)CNC(C)C)cc1 (stereo unspecified) [Practolol] | 0.244 ± 0.0047 | 0.307 ± 0.0096 | 0.257 ± 0.0077 | 0.229 ± 0.04 | 0.19 ± 0.016 | 0.145 ± 0.0028 | 0.408 ± 0.04 | 0.424 ± 0.027 | 0.643 ± 0.039 | 0.402 ± 0.014 | 0.361 ± 0.0065
14 | COC(=O)C1=C(C)NC(C)=C(C(=O)OCCN(C)Cc2ccccc2)C1c1cccc([N+](=O)[O-])c1 (stereo unspecified) [Nicardipine hydrochloride] | 0.0481 ± 0.0012 | 0.0453 ± 0.0013 | 0.04637 ± 0.00021 | 0.049 ± 0.0015 | 0.045 ± 0.0027 | 0.0566 ± 0.0042 | 0.054 ± 0.0024 | 0.0558 ± 0.0072 | 0.0588 ± 0.0012 | 0.3938 ± 0.0022 | 0.0545 ± 0.0036
15 | CCC[C@@H]1C[C@@H](C(=O)N[C@@H]([C@H]2O[C@H](SC)[C@H](O)[C@@H](O)[C@H]2O)[C@@H](C)O)N(C)C1 [Lincomycin hydrochloride] | 0.0958 ± 0.0084 | 0.122 ± 0.011 | 0.086 ± 0.003 | 0.113 ± 0.0046 | 0.0692 ± 0.0033 | 0.0731 ± 0.00091 | 0.151 ± 0.017 | 0.204 ± 0.02 | 0.486 ± 0.057 | 0.443 ± 0.0099 | 0.12 ± 0.019
16 | CCOC(=O)c1ccc(OC(=O)CCCCCNC(=N)N)cc1 [Gabexate mesilate] | 0.15 ± 0.014 | 0.179 ± 0.0036 | 0.158 ± 0.0034 | 0.109 ± 0.0039 | 0.0891 ± 0.0033 | 0.14 ± 0.0019 | 0.135 ± 0.015 | 0.147 ± 0.017 | 0.495 ± 0.029 | 0.396 ± 0.013 | 0.123 ± 0.0081

— the supplement of paper PMC9262897, “Low-cost anti-mycobacterial drug discovery using engineered E. coli” (Nature Communications, 2022)
